Common to all, as to format: functional
Test [1] relates to Plasmodium falciparum. Briefly: GSK_TCMDC: Inhibition of Plasmodium falciparum 3D7 in whole red blood cells, using parasite LDH activity as an index of growth. Test compounds present at 2uM.
In test [2] the test system is Plasmodium falciparum. The experiment in a line: GSK_TCMDC: Inhibition of Plasmodium falciparum Dd2 in whole red blood cells, using parasite LDH activity as an index of growth. Test compounds present at 2uM.
For the next test, the system named is HepG2. Briefly: GSK_TCMDC: Percent inhibition of human HepG2 cell line. Test compounds present at 10uM.

`Cc1cccc2nc(-c3ccc(-c4cccc(NC(=O)COc5ccccc5C(N)=O)c4)s3)[nH]c12`: the results for the Inhibition with Plasmodium falciparum [1], with Plasmodium falciparum [2] and in the test on HepG2 were 99%, 19% and 80%, respectively.

As for `Cc1cccc2nc(-c3ccc(-c4cccc(CNCc5ccc(CN)cc5)c4)s3)[nH]c12.O=C(O)C(F)(F)F`, the values for the Inhibition in the test on Plasmodium falciparum [1], in the test with Plasmodium falciparum [2] and with HepG2 were 99%, 48% and 11%, respectively.

For the compound `CCOc1cc(CC)ccc1C1CCN(CCN2CCC(NC(=O)c3ccc(-c4ccc(C(C)=O)cc4)cc3)CC2)CC1`, the Inhibition with Plasmodium falciparum [1] was 100%; with Plasmodium falciparum [2], 8%; with HepG2, 25%.

For `O=C(Nc1cccc(-c2ccc(-c3nc4cc(F)ccc4[nH]3)cc2)c1)c1cccnc1`, the Inhibition in the test on Plasmodium falciparum [1] is 100%; in the test on Plasmodium falciparum [2], 92%; with HepG2, 27%.

For the compound `CC(C)(C)c1cc(NC2CC2)nc(-c2ccccn2)n1`, the Inhibition in the test on Plasmodium falciparum [1] is on record as 94%; in the test with Plasmodium falciparum [2], 79%; in the test on HepG2, 7%.

`Cc1cc(N[C@@H](Cc2ccccc2)C(=O)Nc2ccccc2)nc(NCCc2cccnc2)n1.O=C(O)C(F)(F)F`: the Inhibition was determined as 95% in the test on Plasmodium falciparum [1], 57% with Plasmodium falciparum [2] and 32% in the test on HepG2.

`NCC1CCCN1Cc1ccc(-c2cccc(-c3nc4cc(C(F)(F)F)ccc4[nH]3)c2)cc1.O=C(O)C(F)(F)F` (stereo not drawn): the Inhibition with Plasmodium falciparum [1] is recorded as 99%; in the test on Plasmodium falciparum [2], 97%; with HepG2 it was 24%.

As to `CN(C)CCN(Cc1ccc(-c2ccc(CNCCc3ccccc3)cc2)nc1)C(=O)CCC1CCCC1.O=C(O)C(F)(F)F`, the Inhibition stood at 96% in the test on Plasmodium falciparum [1], 89% in the test with Plasmodium falciparum [2] and 98% with HepG2.

Take `C[C@@H](N/C(=N\c1ccccc1Cl)Nc1ccc(C#N)cc1O)c1ccc(Br)cc1`: the figures for the Inhibition with Plasmodium falciparum [1], in the test with Plasmodium falciparum [2] and in the test on HepG2 were 98%, 70% and 33%, respectively.

Regarding `O=C(CNC(=O)c1ccc(O)cc1)Nc1ccc(-c2cccc(-c3nc4cc(C(F)(F)F)ccc4[nH]3)c2)cc1`, the results for the Inhibition in the test with Plasmodium falciparum [1], in the test on Plasmodium falciparum [2] and in the test with HepG2 were 92%, 47% and 26%, respectively.

On to `CCN(CC)/C(=N/C(=N)Nc1ccc(C)cc1)NCCCCCCN/C(=N\C(=N)Nc1ccc(C)cc1)N(CC)CC`, for which the Inhibition with Plasmodium falciparum [1] is given as 97%; in the test on Plasmodium falciparum [2] it was 98%; in the test with HepG2, 10%.

For the compound `CN(C)Cc1ccc(-c2ccc(NC(=O)c3ccc4c(=O)n(Cc5ccoc5)cnc4c3)cc2)cc1`, the Inhibition in the test with Plasmodium falciparum [1] is recorded as 80%; in the test with Plasmodium falciparum [2], 16%; in the test on HepG2, 32%.

Turning to `Nc1cccc(CNCc2cccc(-c3ccc(-c4nc5ccccc5[nH]4)cc3)c2)c1.O=C(O)C(F)(F)F`, the results for the Inhibition in the test with Plasmodium falciparum [1], with Plasmodium falciparum [2] and in the test on HepG2 were 100%, 92% and 0%, respectively.

In the case of `COc1cc2nc(N3CCC(CNC(=O)/C=C/c4cccc(C)c4)CC3)nc(N)c2cc1OC`, the Inhibition was 100% with Plasmodium falciparum [1], 68% in the test on Plasmodium falciparum [2] and 16% with HepG2.

As to `Br.CC1(C)N=C(N)N=C(N)N1OCCc1ccc2ccccc2c1`, the Inhibition with Plasmodium falciparum [1] came to 96%; in the test on Plasmodium falciparum [2], 95%; in the test on HepG2 it was 65%.

`Nc1nc(N)c2c(ccc3c2ccn3Cc2ccccc2)n1`: the figures for the Inhibition in the test on Plasmodium falciparum [1], with Plasmodium falciparum [2] and in the test with HepG2 were 96%, 94% and 64%, respectively.

On to `O=C(NC1CCCCC1)N(Cc1cccc(-c2cccc(CNC3CCCC3)c2)c1)C1CCN(Cc2ccccc2)CC1.O=C(O)C(F)(F)F`, for which the Inhibition with Plasmodium falciparum [1] was 96%; in the test with Plasmodium falciparum [2], 90%; in the test on HepG2, 64%.

Take `O=C(Nc1ccc(OC2CCN(Cc3ccsc3)CC2)c(Cl)c1)c1ccco1.O=C(O)C(F)(F)F`: the Inhibition is reported as 87% in the test on Plasmodium falciparum [1], 85% in the test on Plasmodium falciparum [2] and 7% with HepG2.

As for `CON=C1CCC(Cn2ccnc2)(c2ccc(Cl)cc2Cl)CC1` (stereo not drawn), the Inhibition is reported as 100% with Plasmodium falciparum [1], 56% in the test with Plasmodium falciparum [2] and 7% in the test with HepG2.

With `O=C(NCC1CCN(Cc2cccc(F)c2)C1)c1cc(-c2cccc(C(F)(F)F)c2)cs1.O=C(O)C(F)(F)F` (stereo not drawn), the figures for the Inhibition with Plasmodium falciparum [1], with Plasmodium falciparum [2] and with HepG2 were 96%, 10% and 31%, respectively.

For `c1cncc(-c2cc(N3CCc4ccccc4C3)nc(-c3ccncc3)n2)c1`, the Inhibition is on record as 100% in the test with Plasmodium falciparum [1], 100% in the test on Plasmodium falciparum [2] and 56% in the test on HepG2.

On to `COc1cc2nc(Nc3ccc4c(c3)OCCO4)nc(N)c2cc1OC.Cl`, for which the Inhibition in the test on Plasmodium falciparum [1] is 100%; in the test with Plasmodium falciparum [2] it was 80%; in the test with HepG2, 13%.

Regarding `CC(=O)Nc1ccc(CN2CCC(NC(=O)c3ccc(-c4cccc(F)c4)s3)CC2)cc1.O=C(O)C(F)(F)F`, the Inhibition is 96% in the test with Plasmodium falciparum [1], 13% in the test with Plasmodium falciparum [2] and 6% in the test with HepG2.

Regarding `O=C(Nc1ccc2c(c1)CCC2)c1cccc(N2CCN(c3ccncc3)CC2)c1.O=C(O)C(F)(F)F`, the results for the Inhibition in the test with Plasmodium falciparum [1], with Plasmodium falciparum [2] and in the test on HepG2 were 92%, 22% and 35%, respectively.

Turning to `COc1ccc2c(NN=Cc3ccc(N(C)C)cc3)ccnc2c1`, the Inhibition worked out at 100% with Plasmodium falciparum [1], 100% with Plasmodium falciparum [2] and 12% in the test on HepG2.

For `Cc1ccc(NC(=O)c2ccc(CN3CCCN(CCC(C)C)CC3)cc2)cc1C.O=C(O)C(F)(F)F`, the results for the Inhibition with Plasmodium falciparum [1], in the test on Plasmodium falciparum [2] and in the test on HepG2 were 92%, 17% and 25%, respectively.

In the case of `Cc1cccc2nc(-c3ccc(-c4ccc(NC(=O)Nc5cccc(C#N)c5)cc4)s3)[nH]c12`, the values for the Inhibition with Plasmodium falciparum [1], with Plasmodium falciparum [2] and in the test with HepG2 were 100%, 100% and 33%, respectively.

For `O=C(NCCCCN1CCN(c2cccc3c2OCCO3)CC1)c1ccc(NC(=O)c2cc(Cl)cc(Cl)c2)cc1`, the figures for the Inhibition in the test on Plasmodium falciparum [1], in the test on Plasmodium falciparum [2] and in the test with HepG2 were 100%, 89% and 21%, respectively.

Turning to `COc1cccc2c(Nc3ccccc3C)nc(Nc3ccccc3C)nc12`, the Inhibition in the test on Plasmodium falciparum [1] is reported as 95%; in the test on Plasmodium falciparum [2] it was 36%; with HepG2, 9%.

Take `Oc1ccc2ccccc2c1C=NNc1nc(=Nc2ccccc2)[nH]c(=Nc2ccccc2)[nH]1`: the Inhibition in the test on Plasmodium falciparum [1] worked out at 99%; in the test on Plasmodium falciparum [2] it was 73%; in the test on HepG2, 55%.

Turning to `COC(=O)c1ccccc1N1CCN(CCCCNC(=O)c2ccc(NC(=O)c3cc(Cl)cc(Cl)c3)cc2)CC1`, the Inhibition in the test with Plasmodium falciparum [1] was 100%; with Plasmodium falciparum [2], 42%; with HepG2, 20%.

Broadly, the Inhibition is the share of the control response that was lost under treatment. A high value points to a response far below the control.

These data come from ChEMBL document CHEMBL1157539, “Thousands of chemical starting points for antimalarial lead identification” (Nature, 2010).
